# Results taken from PubChem BioAssay.
# For part of these data: Potency and affinity values are given separately. Active and inactive are the calls of the source.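 Rule for the calls, unless noted: active = primary screen inhibitor hit that blocks the TRPC4 channel at some tested dose, yielding a dose curve; inactive = the rest.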
# Tests used:
# [1] = system: TRPC4 beta (transient receptor potential cation channel C4), mouse; assay: activators of mouse TRPC4 channel, confirmation, cell-based, Fluo4 calcium, HEK293 TRPC4beta/mu-opioid, duplicates, 10 µM (AID 2426;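 active = fluorescence ratio normalized to control raised more than 50% in primary screen plus both repeat runs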;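 for activation: percent rise of integrated ratio over buffer wells lacking compound which define 0%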); conditions: Fluo4 calcium fluorescence, at 10 µM; stronger effect = higher value
# [2] = system: transient receptor potential cation channel C4 beta (TRPC4), mouse; assay: activators of mouse TRPC4 channel, confirmation, cell-based, second round, Fluo4, HEK293 TRPC4beta/mu-opioid, 1 µM (AID 2461;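 active = primary screen active and over 50% activation in each of two duplicate runs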;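 for activation: 0% = wells without test compound as baseline of integrated fluorescence ratio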); conditions: Fluo4 calcium fluorescence, at 1 µM; stronger effect = higher value
# [3] = system: TRPC4 (transient receptor potential cation channel C4 beta), mouse; assay: positive allosteric modulators of mouse TRPC4, confirmation, cell-based, second round, Fluo-4, HEK293 TRPC4beta/mu-opioid, 1 µM (AID 2554;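 active = primary screen hit whose fluorescence ratio, in both repeats, exceeds the weak agonist control mean by 3 SD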); conditions: DAMGO EC20, Fluo-4 calcium flux, at 1 µM; stronger effect = higher value
# [4] = system: TRPC4 beta (transient receptor potential cation channel C4), mouse; assay: positive allosteric modulators of mouse TRPC4, confirmation, cell-based, Fluo-4, HEK293 TRPC4beta/mu-opioid (AID 2555;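 active = primary screen hit whose calcium fluorescence ratio, in both repeats, exceeds the weak agonist control mean by 3 SD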); conditions: DAMGO EC20, Fluo-4 calcium flux, at 10 µM; stronger effect = higher value
# [5] = molecular target: Short transient receptor potential channel 4 (Mus musculus) (UniProt Q9QUQ5); assay: inhibitors of mouse TRPC4 channel, confirmation, cell-based, Fluo4, HEK293 TRPC4beta/mu-opioid (AID 2636;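 active = calcium signal cut by more than 3 SD below the full-agonist control yet still positive, in both repeats and the earlier primary screen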); conditions: DAMGO, Fluo4 calcium flux, at 10 µM; stronger effect = higher value
# Sequence of Short transient receptor potential channel 4 (Mus musculus) (Q9QUQ5 whole entry, looked up): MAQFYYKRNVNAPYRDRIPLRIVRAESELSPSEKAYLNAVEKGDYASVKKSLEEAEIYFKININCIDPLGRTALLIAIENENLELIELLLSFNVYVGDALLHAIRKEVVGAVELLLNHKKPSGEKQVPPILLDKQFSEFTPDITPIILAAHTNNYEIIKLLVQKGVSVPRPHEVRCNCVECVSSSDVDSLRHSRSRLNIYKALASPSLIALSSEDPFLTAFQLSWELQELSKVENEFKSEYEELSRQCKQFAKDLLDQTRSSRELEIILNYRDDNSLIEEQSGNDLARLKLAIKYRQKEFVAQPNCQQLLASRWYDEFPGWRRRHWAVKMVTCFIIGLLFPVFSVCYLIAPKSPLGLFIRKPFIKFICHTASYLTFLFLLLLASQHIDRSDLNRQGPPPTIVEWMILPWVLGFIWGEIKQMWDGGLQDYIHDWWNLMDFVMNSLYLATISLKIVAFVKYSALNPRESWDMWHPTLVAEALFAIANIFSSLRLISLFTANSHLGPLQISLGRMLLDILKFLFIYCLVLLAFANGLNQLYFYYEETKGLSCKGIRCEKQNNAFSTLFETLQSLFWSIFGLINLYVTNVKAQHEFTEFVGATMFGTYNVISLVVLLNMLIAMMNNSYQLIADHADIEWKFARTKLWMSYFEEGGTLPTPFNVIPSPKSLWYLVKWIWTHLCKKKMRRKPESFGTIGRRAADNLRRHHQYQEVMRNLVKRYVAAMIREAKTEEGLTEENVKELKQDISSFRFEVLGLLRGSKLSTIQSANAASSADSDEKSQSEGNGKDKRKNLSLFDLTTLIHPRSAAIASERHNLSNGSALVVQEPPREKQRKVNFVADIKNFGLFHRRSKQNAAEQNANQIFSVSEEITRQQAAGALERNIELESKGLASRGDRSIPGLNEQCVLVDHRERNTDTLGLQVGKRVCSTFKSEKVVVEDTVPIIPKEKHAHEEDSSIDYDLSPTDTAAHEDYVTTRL
# [6] = molecular target: Short transient receptor potential channel 4 (Mus musculus) (UniProt Q9QUQ5); assay: inhibitors of mouse TRPC4 channel, confirmation, cell-based, second round, Fluo4, HEK293 TRPC4beta/mu-opioid, 1 µM (AID 2637;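 active = calcium signal ratio cut to more than 3 SD under the fully stimulated control mean yet still positive, in both repeats and the primary screen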); conditions: Fluo4 calcium flux, DAMGO, at 1 µM; stronger effect = higher value
# [7] = molecular target: Short transient receptor potential channel 4 (Mus musculus) (UniProt Q9QUQ5); assay: TRPC4 positive allosteric modulators, dose response, cell-based, HEK293 TRPC4/mu-opioid, Fluo-4 calcium, EC20 DAMGO (AID 434941;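 active = earlier screen potentiator hit that boosts the TRPC4 ion channel at some dose, with a dose response; inactive = no potentiation, no dose response, or not a prior hit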;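 note: calcium entry triggered by an EC20 dose of DAMGO at the co-expressed mu-opioid receptor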)
# [8] = molecular target: Short transient receptor potential channel 4 (Mus musculus) (UniProt Q9QUQ5); assay: mouse TRPC4 channel inhibitors, dose response, cell-based, HEK293 TRPC4/mu-opioid, Fluo-4 calcium (AID 434942)
# [9] = molecular target: Short transient receptor potential channel 6 (Mus musculus) (UniProt Q61143); assay: inhibition of mouse TRPC6 channel, confirmation, selectivity assay for TRPC4 inhibitor project, cell-based, HEK293, membrane potential dye, duplicate (AID 434948;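 active = active in primary screen and both duplicates, each dropping signal beyond three positive-control SD with fluorescence still positive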); conditions: HEK293 TRPC6, membrane potential dye fluorescence, at 10 µM, stimulated with maximal-effect acetylcholine; stronger effect = higher value
# Sequence of Short transient receptor potential channel 6 (Mus musculus) (Q61143 whole entry, looked up): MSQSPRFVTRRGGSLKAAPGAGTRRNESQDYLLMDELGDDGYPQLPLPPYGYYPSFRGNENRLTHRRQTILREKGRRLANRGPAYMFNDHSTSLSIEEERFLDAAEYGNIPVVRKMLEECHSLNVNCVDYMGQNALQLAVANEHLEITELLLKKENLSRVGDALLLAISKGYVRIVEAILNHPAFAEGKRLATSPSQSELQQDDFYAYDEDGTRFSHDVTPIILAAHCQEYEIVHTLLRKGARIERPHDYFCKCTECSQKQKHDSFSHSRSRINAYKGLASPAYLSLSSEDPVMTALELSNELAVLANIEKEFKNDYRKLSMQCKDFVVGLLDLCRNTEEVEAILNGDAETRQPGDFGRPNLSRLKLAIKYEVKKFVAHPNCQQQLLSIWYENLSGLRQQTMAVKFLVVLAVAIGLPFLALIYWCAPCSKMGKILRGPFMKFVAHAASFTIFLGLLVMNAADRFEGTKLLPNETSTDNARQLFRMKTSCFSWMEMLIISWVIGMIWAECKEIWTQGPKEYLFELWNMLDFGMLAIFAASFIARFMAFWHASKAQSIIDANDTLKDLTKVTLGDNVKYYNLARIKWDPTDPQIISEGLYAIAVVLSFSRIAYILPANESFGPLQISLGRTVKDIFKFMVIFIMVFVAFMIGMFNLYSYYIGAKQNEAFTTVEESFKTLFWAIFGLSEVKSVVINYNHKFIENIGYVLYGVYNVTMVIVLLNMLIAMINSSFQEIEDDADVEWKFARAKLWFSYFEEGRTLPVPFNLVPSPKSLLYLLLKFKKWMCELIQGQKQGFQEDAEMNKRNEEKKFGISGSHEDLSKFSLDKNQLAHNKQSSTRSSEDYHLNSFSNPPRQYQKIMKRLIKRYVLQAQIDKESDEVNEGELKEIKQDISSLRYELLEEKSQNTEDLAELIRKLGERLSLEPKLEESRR
# [10] = molecular target: Short transient receptor potential channel 6 (Mus musculus) (UniProt Q61143); assay: activation of mouse TRPC6 channel, confirmation, selectivity assay for TRPC4 activator project, cell-based, HEK293, membrane potential dye, duplicate (AID 434950;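 active = membrane potential signal rise above negative control mean plus 3 SD in both duplicates, also active in the earlier TRPC4 screen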;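 for activation: 0% = buffer only wells and 100% = acetylcholine maximal-effect wells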); conditions: HEK293 TRPC6, membrane potential fluorescence, at 10 µM; stronger effect = higher value
# [11] = molecular target: Short transient receptor potential channel 6 (Mus musculus) (UniProt Q61143); assay: TRPC6 potentiation by TRPC4 potentiator hits, confirmation, selectivity assay for TRPC4 potentiator project, HEK293 cells, membrane potential dye, duplicate (AID 434952;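 active = compound raising the membrane signal above positive-control mean plus 3 SD in both repeats, and a primary screen hit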); conditions: HEK293 TRPC6, membrane potential dye fluorescence, at 10 µM, maximal acetylcholine added after compound; stronger effect = higher value
# [12] = molecular target: Short transient receptor potential channel 4 (Mus musculus) (UniProt Q9QUQ5); assay: calcium flux activators in TRPC4/5HT1a cells, counter-screen for TRPC4 activator project, cell-based, second counter screen, HEK293 TRPC4/5HT1a, Fluo-4 (AID 434977;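 active = calcium signal rise above buffer-control mean plus 5 SD in both duplicates, and also a hit in the primary screen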;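 for activation: plate controls were assay buffer for no effect and maximal serotonin response for full effect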); conditions: Fluo-4 calcium flux, at 10 µM; stronger effect = higher value
# [13] = calcium flux inhibitors in TRPC4/5HT1a cells, confirmation, counter-screen for TRPC4 inhibitor project, cell-based, second counter screen, HEK293 TRPC4/5HT1a, Fluo-4 (AID 434978;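 active = primary screen active whose calcium signal fell more than 3 SD beyond the full-serotonin control mean in both duplicate plates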;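 note: serotonin given first at submaximal then at maximal dose after compound preincubation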); conditions: Fluo-4 calcium flux, at 10 µM, serotonin added to trigger calcium flux; stronger effect = higher value
# [14] = system: TRPC4 (mouse), co-expressed with 5HT1a in HEK293; assay: calcium flux potentiators in TRPC4/5HT1a cells, confirmation, counter-screen for TRPC4 potentiator project, cell-based, second counter screen, HEK293 TRPC4/5HT1a, Fluo-4 (AID 434979;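 active = signal rise over 3 SD above mean of control wells given weak agonist, in both repeats and first screen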); conditions: Fluo-4 calcium flux, at 10 µM, serotonin added at its EC20 dose; stronger effect = higher value
# [15] = calcium flux activation in mu-opioid HEK293 cells, confirmation, counter-screen for TRPC4 activator project, cell-based, HEK293 mu-opioid receptor line (AID 449723;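 active = hit in primary screen, with calcium signal over 5 SD above buffer well mean in both duplicates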;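 note: counter screen cells carry the mu-opioid receptor alone and lack TRPC4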); conditions: Fluo-4 calcium fluorescence, at 10 µM; stronger effect = higher value
# [16] = calcium flux enhancement in mu-opioid HEK293 cells, confirmation, counter-screen for TRPC4 allosteric potentiator project, cell-based, HEK293 mu-opioid receptor line (AID 449724;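 active = calcium signal rise more than 3 SD above the low-dose agonist control mean, in both duplicate plates and the primary screen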); conditions: Fluo-4 calcium flux, at 10 µM, compound added before EC20 DAMGO stimulus; stronger effect = higher value
structure (smiles),measurement,setting,value
COc1cc2ccccc2cc1C(=O)NCC(c1cccs1)N(C)C (stereo not given),activation,[1],164% (active)
same,outcome,[2],inactive
same,outcome,[3],inactive
same,outcome,[4],inactive
same,outcome,[5],inactive
same,outcome,[6],inactive
same,outcome,[7],inactive
same,outcome,[8],inactive
same,outcome,[9],inactive
same,activation,[10],59.5% (active)
same,outcome,[11],inactive
same,outcome,[12],inactive
same,outcome,[13],inactive
same,outcome,[14],inactive
same,outcome,[15],inactive
same,outcome,[16],inactive
Cc1noc(C)c1CCC(=O)NC1CCCN(Cc2ccc(CC(C)C)cc2)C1 (stereo not given),activation,[1],75% (active)
same,outcome,[2],inactive
same,outcome,[3],inactive
same,outcome,[4],inactive
same,outcome,[5],inactive
same,outcome,[6],inactive
same,outcome,[7],inactive
same,outcome,[8],inactive
same,outcome,[9],inactive
same,activation,[10],46% (active)
same,outcome,[11],inactive
same,activation,[12],20.6% (active)
same,outcome,[13],inactive
same,outcome,[14],inactive
same,outcome,[15],inactive
same,outcome,[16],inactive
Fc1ccc(-c2nn(-c3ccccc3)cc2CNCc2ccccc2)cc1,outcome,[1],inactive
same,outcome,[2],inactive
same,outcome,[3],inactive
same,outcome,[4],inactive
same,outcome,[5],inactive
same,outcome,[6],inactive
same,outcome,[7],inactive
same,outcome,[8],inactive
same,outcome,[9],inactive
same,outcome,[10],inactive
same,outcome,[11],inactive
same,outcome,[12],inactive
same,outcome,[13],inactive
same,outcome,[14],inactive
same,outcome,[15],inactive
same,outcome,[16],inactive
COc1ccc(CSCCN)cc1Cl,activation,[1],108% (active)
same,outcome,[2],inactive
same,outcome,[3],inactive
same,outcome,[4],inactive
same,outcome,[5],inactive
same,outcome,[6],inactive
same,outcome,[7],inactive
same,outcome,[8],inactive
same,outcome,[9],inactive
same,outcome,[10],inactive
same,outcome,[11],inactive
same,activation,[12],27.1% (active)
same,outcome,[13],inactive
same,outcome,[14],inactive
same,outcome,[15],inactive
same,outcome,[16],inactive
CN1CCCC(OC(=O)c2cc(Br)ccc2Cl)C1 (stereo not given),activation,[1],116% (active)
same,activation,[2],87% (active)
same,outcome,[3],inactive
same,outcome,[4],inactive
same,outcome,[5],inactive
same,outcome,[6],inactive
same,outcome,[7],inactive
same,outcome,[8],inactive
same,outcome,[9],inactive
same,activation,[10],47% (active)
same,outcome,[11],inactive
same,activation,[12],43.7% (active)
same,outcome,[13],inactive
same,outcome,[14],inactive
same,outcome,[15],inactive
same,outcome,[16],inactive
CCCN(CCC(=O)Nc1cc(OC)cc(OC)c1)CC1CC1,activation,[1],180% (active)
same,activation,[2],69% (active)
same,outcome,[3],inactive
same,outcome,[4],inactive
same,outcome,[5],inactive
same,outcome,[6],inactive
same,outcome,[7],inactive
same,outcome,[8],inactive
same,outcome,[9],inactive
same,activation,[10],49% (active)
same,outcome,[11],inactive
same,activation,[12],54.9% (active)
same,outcome,[13],inactive
same,outcome,[14],inactive
same,outcome,[15],inactive
same,outcome,[16],inactive
CCCCN(CC)CCNC(=O)c1cc2c(-c3ccc(Cl)cc3)nn(C)c2s1,outcome,[1],inactive
same,outcome,[2],inactive
same,outcome,[3],inactive
same,outcome,[4],inactive
same,outcome,[5],inactive
same,outcome,[6],inactive
same,outcome,[7],inactive
same,outcome,[8],inactive
same,outcome,[9],inactive
same,outcome,[10],inactive
same,outcome,[11],inactive
same,activation,[12],20.5% (active)
same,outcome,[13],inactive
same,outcome,[14],inactive
same,outcome,[15],inactive
same,outcome,[16],inactive
C=CCn1c(/N=C/c2ccc(N(C)C)cc2)nc2ccccc21,activation,[1],148% (active)
same,outcome,[2],inactive
same,outcome,[3],inactive
same,potentiation,[4],24% (active)
same,outcome,[5],inactive
same,outcome,[6],inactive
same,outcome,[7],inactive
same,outcome,[8],inactive
same,outcome,[9],inactive
same,activation,[10],159% (active)
same,outcome,[11],inactive
same,activation,[12],44.6% (active)
same,outcome,[13],inactive
same,potentiation,[14],10.4% (active)
same,activation,[15],103% (active)
same,activation,[16],1320% (active)
CCN1CCCC1CNS(=O)(=O)c1c(C)cc(C)cc1C (stereo not given),activation,[1],95% (active)
same,outcome,[2],inactive
same,outcome,[3],inactive
same,outcome,[4],inactive
same,outcome,[5],inactive
same,outcome,[6],inactive
same,outcome,[7],inactive
same,outcome,[8],inactive
same,outcome,[9],inactive
same,activation,[10],61.5% (active)
same,outcome,[11],inactive
same,activation,[12],20.3% (active)
same,outcome,[13],inactive
same,outcome,[14],inactive
same,outcome,[15],inactive
same,outcome,[16],inactive
COc1ccc2c(Cl)c(-c3nnc(SCC(=O)c4ccccc4)n3C)sc2c1,outcome,[1],inactive
same,outcome,[2],inactive
same,outcome,[3],inactive
same,outcome,[4],inactive
same,outcome,[5],inactive
same,outcome,[6],inactive
same,outcome,[7],inactive
same,outcome,[8],inactive
same,outcome,[9],inactive
same,activation,[10],35.5% (active)
same,outcome,[11],inactive
same,outcome,[12],inactive
same,outcome,[13],inactive
same,outcome,[14],inactive
same,outcome,[15],inactive
same,outcome,[16],inactive
COc1ccc(C(CCNCc2ccc(N(C)C)cc2)c2ccccc2)cc1 (stereo not given),activation,[1],165% (active)
same,outcome,[2],inactive
same,outcome,[3],inactive
same,outcome,[4],inactive
same,outcome,[5],inactive
same,outcome,[6],inactive
same,outcome,[7],inactive
same,outcome,[8],inactive
same,outcome,[9],inactive
same,outcome,[10],inactive
same,outcome,[11],inactive
same,activation,[12],26.5% (active)
same,outcome,[13],inactive
same,outcome,[14],inactive
same,outcome,[15],inactive
same,outcome,[16],inactive
Cc1ccccc1Cn1c(CN2CCc3ccccc3C2)nc2c1c(=O)n(C)c(=O)n2C,activation,[1],163% (active)
same,outcome,[2],inactive
same,potentiation,[3],6% (active)
same,potentiation,[4],46% (active)
same,outcome,[5],inactive
same,outcome,[6],inactive
same,outcome,[7],inactive
same,outcome,[8],inactive
same,outcome,[9],inactive
same,activation,[10],71% (active)
same,outcome,[11],inactive
same,outcome,[12],inactive
same,outcome,[13],inactive
same,potentiation,[14],88.5% (active)
same,outcome,[15],inactive
same,outcome,[16],inactive
CC(C)C1CC(CCNCc2ccc(N(C)C)cc2)(c2ccccc2)CCO1 (stereo not given),activation,[1],185% (active)
same,outcome,[2],inactive
same,outcome,[3],inactive
same,outcome,[4],inactive
same,outcome,[5],inactive
same,outcome,[6],inactive
same,outcome,[7],inactive
same,outcome,[8],inactive
same,outcome,[9],inactive
same,activation,[10],29% (active)
same,outcome,[11],inactive
same,activation,[12],31.2% (active)
same,outcome,[13],inactive
same,outcome,[14],inactive
same,outcome,[15],inactive
same,outcome,[16],inactive
CC(C)C1CC(CCNCc2ccc3c(c2)OCO3)(c2ccccc2)CCO1 (stereo not given),activation,[1],96% (active)
same,outcome,[2],inactive
same,outcome,[3],inactive
same,outcome,[4],inactive
same,outcome,[5],inactive
same,outcome,[6],inactive
same,outcome,[7],inactive
same,outcome,[8],inactive
same,outcome,[9],inactive
same,activation,[10],64% (active)
same,outcome,[11],inactive
same,activation,[12],5.88% (active)
same,outcome,[13],inactive
same,outcome,[14],inactive
same,outcome,[15],inactive
same,outcome,[16],inactive
COc1ccc(-c2nn(-c3ccccc3C)cc2CNCc2cccnc2)cc1F,activation,[1],128% (active)
same,outcome,[2],inactive
same,outcome,[3],inactive
same,outcome,[4],inactive
same,outcome,[5],inactive
same,outcome,[6],inactive
same,outcome,[7],inactive
same,outcome,[8],inactive
same,outcome,[9],inactive
same,activation,[10],33% (active)
same,outcome,[11],inactive
same,outcome,[12],inactive
same,outcome,[13],inactive
same,outcome,[14],inactive
same,outcome,[15],inactive
same,outcome,[16],inactive
